Assay results taken from PubChem BioAssay AID1851 (National Center for Advancing Translational Sciences (NCATS), 2009).
The campaign covered roughly 16,000 compounds. About 5,800 (36%) were called active. Another 23% or so got no clear call; they are omitted. The call rests on the fitted dose curve; in most records, active means well fitted curve in the direction sought with a large enough effect; inconclusive means small, poorly fitted or top-dose-only effect, or effect the other way; inactive means no such curve, though single readings can be large or run the other way. The list shows a part of the results. Some compounds were tested as several samples or in several runs, with calls that do not always agree.

Biological target: Cytochrome P450 2C19 (Homo sapiens) (UniProt P33261)
Sequence (P33261 whole entry, looked up): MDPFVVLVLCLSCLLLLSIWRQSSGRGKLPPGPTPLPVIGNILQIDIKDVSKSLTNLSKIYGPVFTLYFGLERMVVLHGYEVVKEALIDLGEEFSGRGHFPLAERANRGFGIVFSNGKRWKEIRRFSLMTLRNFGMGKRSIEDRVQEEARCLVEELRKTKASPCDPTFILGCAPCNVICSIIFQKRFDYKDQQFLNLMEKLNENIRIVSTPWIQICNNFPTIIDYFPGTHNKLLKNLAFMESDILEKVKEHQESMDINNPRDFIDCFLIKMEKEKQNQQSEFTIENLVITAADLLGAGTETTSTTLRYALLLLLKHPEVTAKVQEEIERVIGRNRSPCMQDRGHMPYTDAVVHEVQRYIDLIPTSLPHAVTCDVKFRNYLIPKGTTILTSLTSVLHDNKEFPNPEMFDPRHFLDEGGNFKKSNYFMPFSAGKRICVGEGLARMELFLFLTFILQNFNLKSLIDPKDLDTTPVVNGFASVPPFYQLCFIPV
Test: Cytochrome panel assay with activity outcomes
Conditions: recombinant CYP, pro-luciferin dealkylation, luminescence, p450-cyp2c19; series mostly up to 57.1 µM; activity, negative = inhibition: at the top concentration
On the % scale 0 is the no-effect control and ±100 the full control effect.

activity, negative = inhibition, inactive:
CC(=O)OC[C@@H]1O[C@H](C/C=N\O[C@@H](C)CN2CCCc3nc(C)c(C)cc32)C=C[C@@H]1OC(C)=O 12.3% [at 11.4 µM], CC[C@H](C)[C@@H]1O[C@]2(CC[C@@H]1C)C[C@H]1C[C@H](CC=C(C)[C@@H](O[C@H]3C[C@H](OC)[C@H](O[C@H]4C[C@H](OC)[C@H](O)[C@H](C)O4)[C@H](C)O3)[C@@H](C)C=CC=C3CO[C@@H]4[C@@H](O)C(C)=C[C@H](C(=O)O1)[C@@]34O)O2 -24.9%, O=C(N/N=C/c1cccc([N+](=O)[O-])c1)c1cc2c(ccc3ccccc32)o1 5.13%, COc1ccc(C(=O)NCCCN2CCOCC2)cc1OC -12.1%, CCc1c(O)nc2sc3ccccc3n2c1=O 8.36%, COC(=O)c1c(-c2cc(OC)c(OC)c(OC)c2)c2ccnc(OCc3ncccn3)c2c(=O)n1Cc1ccnc(C)c1 -37.4%, COc1ccc(-c2nc3cnc(OC)nc3n(CCc3ccccc3)c2=O)cc1 -22.4%, COc1ccc(COC(=O)N/N=C2/C[C@@H](O)[C@@H](O)[C@@H]3[C@@H]4C(=O)N([C@@H](C)c5ccccc5)C(=O)[C@H]4CC[C@@H]23)cc1 -25.8% [at 11.4 µM], N[C@@H](Cc1c[nH]c2ccc([N+](=O)[O-])cc12)C(=O)O 34.9% [at 11.4 µM], O=S(=O)(c1ccccc1)c1cnn2c(C(F)(F)F)cc(-c3ccc(F)cc3)nc12 -26.6%, CC(C)CC(=O)N[C@H](C(=O)N[C@H](C(=O)N[C@@H](CC(C)C)[C@H](O)CC(=O)N[C@@H](C)C(=O)N[C@@H](CC(C)C)[C@H](O)CC(=O)O)C(C)C)C(C)C -5.61% [at 25.6 µM], O=C(NNC(=O)c1ccncc1)c1ccncc1 6.77% [at 11.4 µM], Cc1cc2c(nc1C)CCCN2CC(O)CN1CCCc2nc(C)c(C)cc21 6.93% [at 11.4 µM], NC[C@H](O)C1CCCCCCC1 7.64%, Nc1ncnc2c1ncn2[C@@H]1O[C@@H](C(=O)NC2CC2)[C@H](O)[C@@H]1O 29.7%, Cc1cc(=O)oc(C)c1C(=O)NCc1cccnc1 12.1%, COc1ccc(-c2nc3cnc(OC)nc3n(-c3ccc(OC)cc3)c2=O)cc1 19.5%, O=C(O)/C=C\C(=O)Nc1ccccn1 14.6% [at 11.4 µM], O=C(O)[C@H]1CCCN(CCC=C(c2ccccc2)c2ccccc2)C1 37%, CCC(=O)O[C@@H]1[C@H](C)O[C@H](O[C@H]2[C@@H](N(C)C)[C@H](O)[C@@H](O[C@@H]3[C@@H](CC=O)C[C@@H](C)[C@@H](O)/C=C\C=C/C[C@@H](C)OC(=O)C[C@@H](OC(=O)CC)[C@H]3OC)O[C@H]2C)C[C@]1(C)O -40.3% [at 25.6 µM], CC[C@@H](c1ccccc1)n1c(=O)n2n(c1=O)[C@H]1[C@H](O)[C@H]3O[C@@H]3/C(=N/OC/C=C(\C)CCC=C(C)C)[C@@H]1CC2 -35.5% [at 11.4 µM], c1nc(NCCc2cnc[nH]2)c2[nH]cnc2n1 -12.5% [at 11.4 µM], CC(=O)O[C@]1(C)N=NC2(CCCCC2)O1 5.37% [at 11.4 µM], Cc1cc(CNC(=O)[C@@H]2C[C@H]2[C@@H](NP(=O)(c2ccccc2)c2ccccc2)c2ccccc2)nn1C 23.2%, CCC(=O)Nc1ccc(C(=O)CSc2nnc(-c3ccc(O)cc3)n2CC2CCCO2)cc1OC (stereo unspecified) -29.4%, c1cncc(CNc2ncncc2-c2cccnc2)c1 -44.3%, COc1ccc(-c2nc3cnc(OC)nc3n(C)c2=O)cc1 -0.6%, COc1ncc2ncc(=O)n(Cc3cccs3)c2n1 -42%, Nc1nc(N)[n+]([O-])c(N)c1NCO 33.1% [at 11.4 µM], CCOc1ccc(Cc2nc(C)c(CC(=O)N3CCOCC3)c(=O)[nH]2)cc1 -0.806%, CN1CCCC2(CCN(C(=O)c3cnccn3)CC2)C1 5.74%, Cc1ccc(NC(=O)Cn2cnc3c(cnn3C(C)(C)C)c2=O)cc1 -26.7%, COCCn1c(=O)c(-c2cc(F)cc(F)c2)nc2cncnc21 -22%, CCOC(=O)c1nc(N)sc1C(=O)OCC 24.2%, O=S(=O)(c1ccccc1)N1CCC[C@@]2(CCN(c3cccc(-c4ccccc4)c3)C2)C1 -36%, CN(C)c1ccc(-c2ccc3ncnc(N(C)C)c3c2)cc1 -40.3%, CCC(C)NC(=O)C1c2cc(OC)c(OC)cc2C(=O)N(C)C1c1cccs1 (stereo unspecified) -15%, O=C(Cn1ccc(=O)[nH]c1=O)Nc1ccc(C(=O)O)c(O)c1 40.8% [at 11.4 µM], COc1ccc(C(=O)N2CCC3(CC2)CN(Cc2ccc(C#N)cc2)C3)cc1 -27.6%, O=C(O)C[C@@H]1CCCc2ccccc2[C@H]1O 3.65%, CCC[C@H](Sc1nc(N)nc2nc[nH]c12)C(=O)O 25% [at 11.4 µM], CN1CCN(c2ncncc2-c2ccc(C(=O)N(C)C)cc2)CC1 -10.9%, O=C(N=NC(=O)c1ccc2c(O)n(C3CCCCC3)c(O)c2c1)c1cccnc1 -21.3%, Cc1ccccc1/C=C\C1=NCCN1 -25.7%, Cc1cc(NC(=O)c2nn(C)c(C)c2[N+](=O)[O-])no1 10.5%, CNc1ncnc2ccc(-c3ccccc3C#N)cc12 -33.6%, CC(C)CO/N=C1/C[C@@H](O)[C@@H](O)[C@@H]2[C@@H]3C(=O)N(Cc4ccc5c(c4)OCO5)C(=O)[C@H]3CC[C@@H]12 -22.9% [at 11.4 µM], C[C@@H]1NC(=O)C/C=C\[C@@H](C)[C@@H]2C=C[C@H](O)[C@@H](COC(=O)[C@H](C)NC(=O)C/C=C\[C@@H](C)[C@@H]3C=C[C@H](O)[C@@H](COC1=O)O3)O2 -11.5% [at 11.4 µM], CC(=O)OC[C@@H]1O[C@@H](O/N=C2/C[C@@H](O)[C@@H](O)[C@@H]3[C@@H]4C(=O)N(C[C@@H]5CCCO5)C(=O)[C@H]4CC[C@H]23)[C@H](OC(C)=O)[C@H](OC(C)=O)[C@@H]1OC(C)=O -5.2% [at 11.4 µM], O=C(Nc1ccc(OC(=O)c2cccnc2)cc1)c1cccnc1 15.1%, CN1CCCC2(CCN(S(=O)(=O)c3ccccc3)CC2)C1 1.18%, CCOC(=O)N1CCN(C(=O)c2cnc3n(c2=O)CCS3)CC1 -14.5%

AC50, active:
CCOC(=O)c1c(NC(=O)/C=C/c2ccc3c(c2)OCO3)sc(C)c1CC 5.01 µM, Cc1cc2nnc(SCC(=O)OC(C)C)n2c2ccccc12 7.94 µM, Nc1c2c(=O)oc(-c3ccccc3)cc2nn1-c1ccccc1 14.1 µM, CC(Oc1ccc(Cl)cc1)c1ccnn1S(=O)(=O)c1ccccc1 (stereo unspecified) 0.501 µM, COc1cc(/C=N/NC(N)=O)c(Br)cc1OCC(=O)Nc1ccccc1C 11.2 µM, COc1cc(Br)c(C(C)NC(=O)c2cccc(Br)c2)cc1OC (stereo unspecified) 2.24 µM, O=C(CNC1CCCCCC1)Nc1ccccc1N1CCCCC1 4.47 µM, Oc1c(Cl)cc(C(c2cc(Cl)c(O)c(Cl)c2)C(c2cc(Cl)c(O)c(Cl)c2)c2cc(Cl)c(O)c(Cl)c2)cc1Cl 2.51 µM, CC(=O)N1CCN(S(=O)(=O)c2ccccc2)C1c1ccccc1 (stereo unspecified) 11.2 µM, Cc1ccc(-n2nc(C)c3c2OC(N)=C(C#N)C3c2ccco2)cc1 (stereo unspecified) 8.91 µM, CC(=O)c1ccc(NC(=O)C(Cc2ccccc2)NC(=O)c2ccco2)cc1 (stereo unspecified) 15.8 µM, CCN(CC)CCOc1ccc(Cc2ccccc2)cc1 15.8 µM, COc1ccc(OC)c(C2C(C(=O)Nc3nc4ccccc4s3)=C(C)NC3=C2C(=O)CCC3)c1 (stereo unspecified) 0.891 µM, COc1ccc(-c2cc(C(F)(F)F)nc(N3CCCCC3)n2)cc1OC 3.16 µM, FC(F)(F)c1ccccc1-c1nc(Nc2ccncc2)c2ccccc2n1 2 µM, CCOc1ccc(C(=O)Nc2ccccc2N2CCCC2)cc1 15.8 µM, N=c1sc2ccccc2n1CCS (tested in a mixture with another compound) 1.58 µM, O=c1cnc2cnc(Oc3ccccc3)nc2n1Cc1cccs1 1.26 µM, C=CCNc1nc(SCC=C)nc2ccsc12 8.91 µM, c1ccc2c(c1)oc1c(NCCCn3ccnc3)ncnc12 3.55 µM, CCN(C1CCCCC1)S(=O)(=O)c1ccc(S(=O)(=O)NCc2ccncc2)cc1 1.58 µM, O=C1CCCC=C1[C@@H](O)CCOC(c1ccccc1)(c1ccccc1)c1ccccc1 0.251 µM, COc1ccccc1CNc1ncncc1-c1cccc(C#N)c1 3.16 µM, CC(=O)Oc1ccc2ccccc2c1C(NC(=O)Cc1ccccc1)c1ccc(Cl)cc1 (stereo unspecified) 1.26 µM, c1ccc(Cn2c(CN3CCCC3)nc3ccccc32)cc1 3.55 µM, Cc1ccc(C)c(NC(=O)NCc2ccc(Cl)cc2)c1 1.58 µM, O=C(c1ccccc1)c1cc(F)c(N2CCOCC2)cc1Cl 0.708 µM, Clc1ccccc1-c1nc(-c2ccccc2)n[nH]1 17.8 µM, O=C(Nc1cccc2ncccc12)c1ccc(-c2ccc(Br)cc2)o1 4.47 µM, NC(=O)/C(=N\OC(=O)c1ccco1)c1nc(-c2ccc(Br)cc2)cs1 20 µM, COc1ccccc1CC(=O)Nc1cc2oc3ccccc3c2cc1OC 6.31 µM, COc1cc([N+](=O)[O-])ccc1NC(=O)CCCOc1cccc(C)c1 3.98 µM, Cc1cccc(NC(=O)Cn2cccc2)c1 15.8 µM, CCOC(=O)c1ccc(-c2ccc(CO)o2)cc1 28.2 µM, COc1ccc2c(c1)c(CC(=O)O)c(C)n2Cc1ccc(Cl)cc1 10 µM, O=C(CC1C(=O)NCCN1C(=S)Nc1ccccc1)Nc1ccc2c(c1)OCCO2 (stereo unspecified) 11.2 µM, c1csc(CNc2ncnc3ccc(-c4ccoc4)cc23)c1 6.31 µM, CSc1ccc(S(=O)(=O)Nc2ccc3c4c(cccc24)CC3)cc1 0.447 µM, C=CCNc1nc(-c2ccc(Cl)cc2)cs1 3.16 µM, CCN(CC(=O)NCc1cccs1)S(=O)(=O)c1ccc(C(C)C)cc1 5.62 µM, CCCC/C=C/C(NC(=O)c1ccco1)c1ccccc1 (stereo unspecified) 15.8 µM, CSC1=C(C#N)C(c2ccccc2Cl)C2=C(N1)c1ccccc1C2=O (stereo unspecified) 0.355 µM, Cc1ccc(NCCC(=O)c2ccc(Cl)cc2)cc1C 1.26 µM

AC50, inactive:
CC(=O)[C@@H]1CC[C@@H]2[C@@H]3C[C@H](C)C4=CC(=O)CC[C@@]4(C)[C@H]3[C@H](O)C[C@]21C
